Source: PubChem (several laboratories)
NadD block: NadD (S. aureus) enzyme inhibition; purified NadD enzyme, colorimetric absorbance read-out; inhibition, % at 20 µM; 360,000 compounds, 0.78% hits; AID 602399; in the data active = inhibition above about 26%
Calb FLC: C. albicans growth modulation with fluconazole; growth inhibition, % (test concentration not listed); C. albicans CaCi-2 (fluconazole-resistant clinical isolate) + fluconazole, Alamar Blue growth, 48 h; AID 1979; 300,000 compounds, 0.57% hits;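 active = growth inhibition above about 58% in most replicates, limit read from the data, passing the limit was not always enough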;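 also: all wells also contain fluconazole at 8 µg/ml as a sub-toxic cotreatment; 0% = median of DMSO wells and 100% = median of geldanamycin control wells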
ATG4B inhibitor: blocks human ATG4B protease cleavage of LC3 substrate; Q9Y4P1; AID 504462; inhibition, % at 8.33 µM; 340,000 compounds, 0.51% hits; ATG4B cleavage of LC3-PLA2, NBD-HPC fluorescence, 1 h; in the data active = inhibition above about 40%
Target sequence (Q9Y4P1 whole entry, looked up): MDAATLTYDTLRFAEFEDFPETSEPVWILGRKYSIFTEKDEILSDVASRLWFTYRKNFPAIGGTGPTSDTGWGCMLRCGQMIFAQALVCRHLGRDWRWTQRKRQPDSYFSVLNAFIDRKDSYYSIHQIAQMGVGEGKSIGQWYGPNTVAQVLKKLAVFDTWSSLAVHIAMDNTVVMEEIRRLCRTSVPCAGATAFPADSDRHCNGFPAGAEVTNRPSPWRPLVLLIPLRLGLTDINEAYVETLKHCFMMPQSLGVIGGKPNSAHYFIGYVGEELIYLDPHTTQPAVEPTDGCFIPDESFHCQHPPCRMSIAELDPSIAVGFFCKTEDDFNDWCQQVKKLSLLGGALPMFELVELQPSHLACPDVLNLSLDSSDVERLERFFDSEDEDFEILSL
FAS TE block: blocks the thioesterase domain of human fatty acid synthase; AID 602261; inhibition, % at 15 µM; P49327; recombinant FAS-TE, OMFH fluorogenic substrate, fluorescence endpoint; 360,000 compounds, 0.67% hits;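 active = compounds whose normalised, plate-corrected inhibition of enzyme fluorescence in the single-dose primary screen is 50% or more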;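 also: 0% = DMSO with enzyme and 100% = substrate without enzyme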
SUMO Mot1 rescue: inhibitors of SUMOylation pathway: yeast Mot1-301 growth rescue; S. cerevisiae Mot1-301 growth rescue, ATP luminescence, 38.5C; percent above DMSO median, 100 means doubled; growth rescue, % at 18.8 µM; 320,000 compounds, 1% hits; AID 2716;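 active = every valid replicate shows activation above 250% relative to neutral control wells; inactive = the rest, any valid replicate at or below 250%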;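 also: OY570 slx delta 5 strain wells were the positive control but not used for scaling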
FAS-TE inh conf: FAS thioesterase (human) inhibition, confirmation. shares compounds with FAS TE block. recombinant FAS-TE, OMFH fluorogenic substrate, fluorescence. inhibition, % at 15 µM. 2,300 compounds, 45% hits;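 active = compounds inhibiting the enzyme by at least 50% at 15 µM in any one of the replicates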;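 also: 0% = enzyme with DMSO only and 100% = wells lacking enzyme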
Starred values were filed as active, the others as inactive. An excerpt weighted towards active compounds, which were near 3.1% of everything screened.

Results for COc1ccc(C(=O)NC(C)CCc2ccccc2)cc1[N+](=O)[O-] (stereo not given) ?
NadD block: -11; Calb FLC: -7; ATG4B inhibitor: -7; FAS TE block: 51*; SUMO Mot1 rescue: 9; FAS-TE inh conf: 52*

Results for CCN1C(=O)[C@H]2[C@@H](c3ccc(C)cc3)N3C(=O)N(c4ccc(C)cc4)C(=O)[C@@]3(Cc3ccc(Cl)cc3)[C@H]2C1=O ?
NadD block: 0; Calb FLC: 19; ATG4B inhibitor: -13; FAS TE block: 60*; SUMO Mot1 rescue: 101; FAS-TE inh conf: 20

Results for Cc1cccc(N=Nc2cnc(N)s2)c1 ?
NadD block: -3; Calb FLC: 0; ATG4B inhibitor: 7; FAS TE block: -16; SUMO Mot1 rescue: 11

Results for O=C(CN1C(=O)c2cccc([N+](=O)[O-])c2C1=O)NCc1ccccc1 ?
NadD block: -6; Calb FLC: 1; ATG4B inhibitor: -5; FAS TE block: 6; SUMO Mot1 rescue: -8

Results for Cc1ccc2cc(C(c3nnnn3Cc3ccccc3)N3CCc4ccccc43)c(=O)[nH]c2c1 (stereo not given) ?
NadD block: 17; Calb FLC: -4; ATG4B inhibitor: -9; FAS TE block: 18; SUMO Mot1 rescue: 65

What do the screens show for `O=C(CSc1ncnc2c1cnn2-c1ccccc1)NC1CCS(=O)(=O)C1` (stereo not given)?
NadD block: -5; ATG4B inhibitor: -8; FAS TE block: 64*; SUMO Mot1 rescue: 9; FAS-TE inh conf: 72*

What do the screens show for `Cn1cc([N+](=O)[O-])c(C(=O)N/N=C/c2ccc3c(c2)OCO3)n1`?
NadD block: 1; Calb FLC: -17; ATG4B inhibitor: -8; FAS TE block: 22; SUMO Mot1 rescue: -13

Results for CC(=O)Oc1ccc(C23c4ccccc4C2(OC(C)=O)c2cc(OC(C)=O)ccc23)cc1 (stereo not given) ?
NadD block: 9; ATG4B inhibitor: -8; FAS TE block: 25

How did O=S(=O)(c1ccccc1F)N1CCN(CCc2ccccc2)CC1 do in these assays?
NadD block: 0; Calb FLC: 6; ATG4B inhibitor: 5; FAS TE block: 7; SUMO Mot1 rescue: -4

Results for C[C@H]1COC2=C1C(=O)C(=O)c1c2ccc2c1CCCC2(C)C ?
NadD block: 11; Calb FLC: 6; ATG4B inhibitor: -26; FAS TE block: 36; SUMO Mot1 rescue: -4

How did COc1ccccc1N1CCN(C(=O)CCCn2c(=S)[nH]c3ccccc3c2=O)CC1 do in these assays?
NadD block: 2; FAS TE block: 53*; FAS-TE inh conf: 20

Results for C/C(=C\c1ccc(C(=O)O)cc1)c1ccc2c(c1)C(C)(C)CCC2(C)C ?
NadD block: 21; ATG4B inhibitor: 8; FAS TE block: 73*; SUMO Mot1 rescue: 207; FAS-TE inh conf: 34

Results for CC(C)(C)C(=O)Nc1ccc(NC(=O)C(C)(C)C)cc1 ?
NadD block: -5; Calb FLC: 11; ATG4B inhibitor: 1; FAS TE block: -11; SUMO Mot1 rescue: 12

What do the screens show for `C=C1CCN([C@@H](CC(C)C)C(=O)N2CCCC2)S(=O)(=O)c2ccccc21`?
NadD block: -2; Calb FLC: 2; ATG4B inhibitor: -9; FAS TE block: -6; SUMO Mot1 rescue: 20

Results for O=C(CC1C[C@H](C(=O)N2CCOCC2)[C@@]2(CCC3CCCC3)c3[nH]c4ccccc4c3CCN2C1=O)NCCC1=CCCCC1 (stereo not given in full) ?
NadD block: 5; ATG4B inhibitor: 5; FAS TE block: 73*; SUMO Mot1 rescue: 6; FAS-TE inh conf: 39*

Results for C[C@H]1COc2cccc(N3CCSCC3)c2S(=O)(=O)N1 ?
NadD block: 4; FAS TE block: -11

Results for COc1ccc(-c2c[n+](CC(=O)N3c4ccccc4Sc4ccccc43)c3n2CCC3)cc1 ?
NadD block: 2; Calb FLC: 62; ATG4B inhibitor: -8; FAS TE block: -4; SUMO Mot1 rescue: -45

Results for NC(=O)C1CC(=O)N(c2ccc(OCC(=O)Nc3ccc(F)cc3)cc2)C1 (stereo not given) ?
NadD block: 2; ATG4B inhibitor: 0; FAS TE block: -9; SUMO Mot1 rescue: 108

Results for C/C(=N\NC(=S)Nc1ccccc1C)c1cc2ccccc2o1 ?
NadD block: -3; Calb FLC: 26; ATG4B inhibitor: -5; FAS TE block: 24; SUMO Mot1 rescue: 0

Results for N#C/C(=C\c1c(N2CCN(Cc3ccccc3)CC2)nc2ccccn2c1=O)S(=O)(=O)c1ccccc1 ?
NadD block: 23; Calb FLC: -5; ATG4B inhibitor: 27; FAS TE block: 56*; SUMO Mot1 rescue: -5; FAS-TE inh conf: 13

Results for Cc1ccc(CNC(=O)COC(=O)c2cccc(S(=O)(=O)N3CCCCC3)c2)cc1 ?
NadD block: 0; ATG4B inhibitor: -4; FAS TE block: 12; SUMO Mot1 rescue: 12

Results for Cc1ccc(Cc2c(-c3cccc(Br)c3)nc3c(C)cc(Br)cn23)cc1 ?
NadD block: 19; FAS TE block: 24

How did COc1ccc([N+](=O)[O-])cc1/C=N/NC(=O)/C(=C\c1cccs1)NC(=O)c1ccccc1 do in these assays?
NadD block: 12; Calb FLC: 7; ATG4B inhibitor: -7; FAS TE block: 79*; SUMO Mot1 rescue: 52; FAS-TE inh conf: 66*

How did Cc1cc(C)n(-c2nc(Nc3ccccc3)nc(-n3nc(C)cc3C)n2)n1 do in these assays?
NadD block: 17; Calb FLC: -3; ATG4B inhibitor: -9; FAS TE block: -3; SUMO Mot1 rescue: -2

How did COC(=O)[C@]1(Cc2ccccc2)N[C@H](c2ccc(-c3cccc(Cl)c3)cc2)[C@@H]2C(=O)N(C)C(=O)[C@@H]21 do in these assays?
NadD block: 10; Calb FLC: -3; ATG4B inhibitor: -9; FAS TE block: 91*; SUMO Mot1 rescue: -1; FAS-TE inh conf: 21

Results for O=C1[C@H]2[C@@H](c3ccc(F)cc3)N3C(=O)N(c4cccc(Cl)c4)C(=O)[C@@]3(Cc3ccc(Cl)cc3)[C@H]2C(=O)N1C1CCCCC1 ?
NadD block: 25; Calb FLC: 19; ATG4B inhibitor: -3; FAS TE block: 86*; SUMO Mot1 rescue: -4; FAS-TE inh conf: 19

What do the screens show for `CCN(CC)S(=O)(=O)c1ccc(N2CCc3ccccc3C2)nc1`?
NadD block: -1; Calb FLC: -5; ATG4B inhibitor: 19; FAS TE block: 64*; SUMO Mot1 rescue: -13; FAS-TE inh conf: 63*
